This is a sample that favours compounds with a hit; in the whole collection about 19% have one here.
HT1080NT lethal: qHTS for induction of synthetic lethality in tumor cells producing 2HG: qHTS for the HT-1080-NT fibrosarcoma cell line. 360,000 compounds, 1.6% hits. AID 686970, 2013. Potency, µM (highest dose often 46.1 µM), inactives show at the top dose activity, negative = less viability, actives largely listed as cytotoxic. HT-1080-NT fibrosarcoma viability, CellTiter-Glo ATP luminescence, 48 h;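 further: NT is the 2HG producing partner of a matched IDH1 knockdown line; potency means the concentration at half of the fitted maximal effect; 0% = DMSO-treated cells and -100% = media-only wells without cells; nearly all actives have a fitted effect of over 55% in size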
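750 cells/well, RPMI + 5% FBS; 2 h settle, compound pin-transfer, 48 h at 37 degrees C. CellTiter-Glo 10 min RT, luminescence. Normalized to DMSO and media-only wells.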
IL-1B inflam inh: qHTS for Inhibitors of Inflammasome Signaling: IL-1-beta AlphaLISA Primary Screen. THP-1 LPS/ATP IL-1B secretion, AlphaLISA, 16 h; hits give low values. activity change, % at 57.5 µM. 360,000 compounds, 4.7% hits. AID 743279, 2014; in the data active means activity change below about -50%; inconclusive means mostly about -30% to -49%
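Secreted IL-1B measured by AlphaLISA bead assay after 16 h compound exposure of THP-1 cells; compounds (final up to 57.5 uM) added 1 h before LPS (250 ng/mL) and ATP (1.25 mM) stimulation; lower signal means less secretion.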
TDP1 cell CPT: qHTS for Inhibitors of human tyrosyl-DNA phosphodiesterase 1 (TDP1): qHTS in cells in presence of CPT. chicken DT40 Tdp1-/-;hTDP1 cells + 20 nM CPT, ATP luminescence, 48 h. Potency, µM (titrated, usually from 46.2 µM), without a hit: at the top dose activity change, negative = growth inhibition, usual class: inhibitors. 420,000 compounds, 12% hits. AID 686979, 2013; further: potency means the concentration at half of the fitted maximal effect; nearly all actives have a fitted effect of over 55% in size
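Chicken DT40 Tdp1-/- cells stably complemented with human TDP1 were seeded at 400 cells/well in medium containing 20 nM camptothecin, exposed to pin-transferred compounds, and grown at 37 °C for at least 48 hr. Viability was read as ATP luminescence.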
HT1080 IDH1KD tx: qHTS for induction of synthetic lethality in tumor cells producing 2HG: qHTS for the HT-1080-IDH1KD cell line; HT-1080 IDH1 knockdown viability, ATP luminescence, 48 h; Potency, µM (top dose mostly 46.1 µM), inactives show at the highest dose activity, negative = toxicity, most hits filed as cytotoxic; 360,000 compounds, 2% hits; AID 686971, 2013;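 further: potency means the concentration at half of the fitted maximal effect; 0% = DMSO wells and -100% = cell-free medium wells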
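Cytotoxicity counter-line: IDH1KD HT-1080, 48 h, CellTiter-Glo. Curves classed by r2, magnitude and activity.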
TDP1 cell noCPT: qHTS for Inhibitors of human tyrosyl-DNA phosphodiesterase 1 (TDP1): qHTS in cells in absence of CPT | DT40 Tdp1-/- hTDP1 cells, no CPT, ATP luminescence, 48 h | AID 686978, 2013 | 420,000 compounds, 15% hits | Potency, µM (top dose mostly 46.2 µM), for the others: at the top dose activity change, negative = growth inhibition, usual class: inhibitors; further: potency means the concentration at half of the fitted maximal effect; nearly all actives have a fitted effect of over 55% in size
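Stably hTDP1-transfected Tdp1-null chicken DT40 cells were treated with library compounds minus camptothecin and grown for at least 48 hr at 37 °C, after which cellular ATP was quantified by luminescence.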
ELG1 repair inh: qHTS screen for small molecules that inhibit ELG1-dependent DNA repair in human embryonic kidney (HEK293T) cells expressing luciferase-tagged ELG1. 330,000 compounds, 2.3% hits. HEK293T ELG1-luciferase reporter, luminescence, 16 h; DNA damage induced by 5-fluorouridine. Potency, µM (doses to about 46.1 µM), inactives show at the top dose activity change, negative = inhibition, most hits filed as inhibitors. AID 504467, 2011; further: potency means the concentration at half of the fitted maximal effect; nearly all actives have a fitted effect of over 55% in size
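Overnight (16 hr) co-exposure of 2,000 cells/well to 5-fluorouridine and compound at 37 °C preceded detection. Luciferase was quantified via ONE-Glo luminescence; loss of signal denotes inhibition.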
An asterisk follows results filed as active; i = inactive; u = inconclusive; x = not tested or not shown; [ ] = remark or other dose. Unless noted, the call rests on the fitted dose curve; in most records, active means well fitted curve in the direction sought with a large enough effect; inconclusive means small, poorly fitted or top-dose-only effect, or another doubt; inactive means no such curve, though single readings can be large; an effect the other way counts as inactive or inconclusive. Unless noted, on the % scale 0 is the no-effect control and ±100 the full control effect.

SMILES	HT1080NT lethal	IL-1B inflam inh	TDP1 cell CPT	HT1080 IDH1KD tx	TDP1 cell noCPT	ELG1 repair inh
Cc1nc(CNC(=O)CC2C(=O)NCCN2Cc2cccc(Oc3ccccc3)c2)cs1 (stereo unspecified)	6.8%	-2.5	u	1.4%	u	0.7%
Cc1ccc(C(=O)NCC(=O)NC23CC4CC(CC(C4)C2)C3)cc1	-5.5%	15.2	-3.2%	-1.8%	2.9%	u
COc1cccc(N2CCN(C(=O)C3CCN(C(=O)Nc4ccccc4)CC3)CC2)c1	7.5%	1.2	-11.0%	-4.8%	-2.9%	x
COc1ccccc1N1CCN(Cc2cc(=O)c(OCC#N)co2)CC1	6.2%	-0.5	-3.8%	1.1%	21.2%	-6.0%
Cn1nc(-c2ccccc2F)c2cc(C(=O)N3CCN(c4ccc(F)cc4)CC3)sc21	x	x	u	x	16.4µM*	x
CCCOc1ccc(F)cc1-c1cc(C(=O)Nc2ccccc2)[nH]n1	9.9%	-6.2	1.1%	26.8%	u	x
Oc1ccc(N=Cc2ccc(-c3cccs3)s2)cc1	-27.9%[9.24 µM]	14.1	u	10µM*	u	u
CC12CCC(C(=O)CC1=O)C2(C)C (stereo unspecified)	13.8%	8.7	-15.9%	9.5%	-1.8%	x
Cc1cc(C)c(NC(=S)N(CCCN2CCN(C)CC2)Cc2cccs2)c(C)c1	-17.9%	u	-11.5%	-28.1%	u	3.4%
COc1cccc(Cn2c(=O)c(-c3cn(C)c4ccccc34)nc3cnc(N4CCNCC4)nc32)c1	x	x	7.31µM*	x	20.6µM*	x
C=C(C)COc1ccc(-c2[nH]ncc2-c2ccccc2)c(O)c1	u	u	16.4µM*	u	20.6µM*	8.4%
CCOC(=O)c1n[nH]n(-c2cc(Cl)cc(Cl)c2)c1=O	14.0%	4.5	1.0%	8.1%	-4.3%	u
COc1ccc(-c2nc(C(=O)NCCCN3CCOCC3)cc3c2[nH]c2ccccc23)cc1OC	-3.6%	-24.0	13µM*	-7.9%	3.66µM*	-29.2%
C=CCNC(=O)NC(=O)COC(=O)CNS(=O)(=O)c1ccc(F)c(F)c1F	12.2%	8.5	5.0%	6.6%	-1.1%	3.0%
CC1CCN(c2ccc3nnc(CCC(=O)N4CCCCC4)n3n2)CC1	4.1%	-17.6	-23.7%	1.7%	4.9%	-3.0%
CCN(CC(=O)Nc1c(F)cccc1F)C(=O)C1CCN(C(=O)Nc2ccccc2)CC1	0.4%	7.9	1.5%	-4.4%	4.7%	12.6%
CCOc1cc(C=O)ccc1OCCCN1C(=O)NC(C)(C)C1=O	14.4%	-6.4	-17.7%	18.3%	13.8%	5.4%
CC(=O)c1cccc(NC(=O)COC(=O)COc2ccccc2C)c1	6.5%	-7.9	10.3%	3.8%	-14.4%	8.9%
Cc1ccc(C2CC2c2n[nH]c(=S)n2-c2ccc(C)cc2)cc1 (stereo unspecified)	-23.3%	21.4	-32.5%	-0.3%	u	8.7%
NC(=O)c1nsc(C(=O)N(CC(=O)NCc2ccccc2)c2cccc(F)c2)c1N	-6.9%	5.1	0.8%	-7.8%	-13.0%	-1.4%
Cc1ccccc1OCC(=O)Nc1nnc(C2CCCC2)s1	18.3%	-7.1	19.9%	0.0%	-20.8%	15.1%
Cc1c(F)cccc1NS(=O)(=O)c1ccc2c(c1)n(C)c(=O)c(=O)n2C	-3.1%	-5.8	-8.2%	-1.0%	-26.3%	-0.2%
O=C(NCC(c1ccc(Cl)cc1)N1CCCCC1)c1ccccc1 (stereo unspecified)	x	x	13µM*	x	14.6µM*	x
O=C(Nc1ccc(F)cc1F)C1CCN(S(=O)(=O)c2ccc3[nH]c(=O)ccc3c2)CC1	x	x	-15.2%	x	-19.4%	x
O=C(Nc1ccccc1)c1nc[nH]c1C(=O)Nc1ccccc1F	11.5%	5.4	u	4.6%	11.6µM*	x
SMILES	HT1080NT lethal	IL-1B inflam inh	TDP1 cell CPT	HT1080 IDH1KD tx	TDP1 cell noCPT	ELG1 repair inh
CCC(=O)N[C@@H]1c2ccccc2C2(CCN(Cc3[nH]c4c(Cl)cccc4c3C)CC2)[C@H]1OC	x	x	-13.7%	x	-26.5%	x
COc1ccc(OCC(=O)N2c3ccc(C)cc3C3CN(C)CCC32)cc1 (stereo unspecified)	-15.0%	5.6	18.3%	0.0%	2.3%	11.9%
CC(=O)c1ccc(NC(=O)CN(C)S(=O)(=O)c2cccc3nsnc23)cc1	x	x	-1.2%	x	0.1%	x
CCCCN(C)CC(O)Cn1cc(/C=C/C(=O)c2ccc(Br)cc2)c2ccccc21 (stereo unspecified)	x	x	6.51µM*	x	5.17µM*	x
O=C(Nc1ccc(Oc2cccc(C(F)(F)F)c2)nc1)c1ccccc1	u	-3.9	-28.8%	-11.9%	13µM*	u
CC(=O)N1c2ccc(S(=O)(=O)NCC3CCC(C(=O)N4CC(C)CC(C)C4)CC3)cc2CC1C (stereo unspecified)	-15.6%	31.2	16.4µM*	-0.3%	13µM*	-13.3%
O=C(NCc1ccc2c(c1)CCO2)Nc1ccccc1	14.7%	-3.3	14.5%	5.1%	-14.3%	u
CN(Cc1ccccc1)CC(O)COc1ccc(CNCCc2cccnc2)cc1 (stereo unspecified)	0.0%	0.0	u	-1.1%	u	10.2%
COc1cc(C)ccc1OCc1cc(C(=O)N2CCC(c3ccc(F)cc3)C2)no1 (stereo unspecified)	3.7%	6.7	u	0.0%	2.31µM*	u
O=C(Nc1nc(-c2ccc([N+](=O)[O-])cc2)cs1)c1c(F)cccc1F	-7.3%	-5.9	-2.9%	-11.8%	4.61µM*	-1.4%
Clc1ccc2c(c1)-c1nnc(Br)n1-c1ccccc1S2	-27.3%	-55.1*	u	-20.3%	u	1.2%
CCSc1ncc(Cl)c(C(=O)Nc2sc3c(c2C(=O)OC)CCCC3)n1	x	x	0.2%	x	-8.1%	x
Cn1nc(-c2ccccc2F)c2cc(C(=O)N3CCN(C(=O)c4ccco4)CC3)sc21	-15.4%	0.0	29.1µM*	-17.5%	u	x
CN(C)c1ccc(/C=C2/CCc3ccccc32)cc1	x	x	14.1µM*	x	10µM*	x
CCN(CC(=O)Nc1c(F)cccc1F)C(=O)CSC(=S)N1CCCC1	0.8%	16.2	-1.6%	10.5%	-5.1%	u
O=[N+]([O-])c1ccc(O)c(N=Cc2sc3ccccc3c2O)c1	-22.5%	39.4	20.6µM*	u	11.6µM*	-0.1%
Cc1cccc(N2CC(O)(c3cccs3)[N+]3=C2CCCC3)c1C (stereo unspecified)	-8.9%	0.0	u	-23.6%	20.6µM*	-20.3%
CC1c2cc3c(cc2CCN1C(=O)c1ccc(Br)cc1)OCCCO3 (stereo unspecified)	u	-7.0	16.4µM*	u	7.31µM*	u
